A selection: hits, their analogues and other compounds. The true share with any hit is near 1.3%.
GC-B act: human GC-B receptor activators, primary screen, HEK293 GC-B cells, cGMP TR-FRET, EC30 CNP; hit rate 0.11% among 370,000; activation, % at 10 µM; 0% at EC30 CNP, 100% saturating CNP; AID 1920062, 2024;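 active = activation at 10 µM reaching about 35% in either raw or pattern-adjusted values, limit read from the data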
HIF act: HIF pathway transcriptional activators, primary screen, cell-based, U2OS HRE-luciferase, luminescence; U2OS HRE-luciferase reporter; normalized: DMSO 0%, desferrioxamine 100%; activation, % at 7.5 µM (by protocol); hit rate 0.32% among 300,000;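 active = mean activation of at least 10% of the iron chelator positive control signal, with at least half of replicates also reaching 10%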
NPR1 activator: GC-A stimulated cGMP production enhancers – HEK293 GC-A cells, cGMP TR-FRET, EC30 ANP, primary screen; Atrial natriuretic peptide receptor 1 (Homo sapiens), P16066; 0% at EC30 ANP, 100% saturating ANP; activation, % at 10 µM; hit rate 0.14% among 370,000; AID 1671463, 2021; in the data active = activation above about 40%
KLK7 zymogen act: proKLK7 zymogen activators, primary screen, biochemical, fluorescence intensity. purified proKLK7, EDANS-DABCYL substrate fluorescence; 100% is mature enzyme control, 0% vehicle. Kallikrein-7 (Homo sapiens), P49862. hit rate 0.9% among 370,000. activation, % at 7 µM;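 active = activation above the mean of all tested compounds plus 3 SD, computed per campaign excluding outliers beyond control limits, cut at about 13% in these data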
Target sequence (P49862 whole entry, looked up): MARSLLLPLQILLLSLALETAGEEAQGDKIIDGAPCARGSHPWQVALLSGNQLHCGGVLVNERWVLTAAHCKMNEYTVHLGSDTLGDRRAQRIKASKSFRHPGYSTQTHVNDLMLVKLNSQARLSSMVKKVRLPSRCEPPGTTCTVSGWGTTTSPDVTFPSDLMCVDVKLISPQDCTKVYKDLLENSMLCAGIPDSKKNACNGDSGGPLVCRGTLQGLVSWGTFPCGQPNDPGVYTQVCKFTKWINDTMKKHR
Hits are given with their value; n = inactive; x = no result given.

SMILES	GC-B act	HIF act	NPR1 activator	KLK7 zymogen act
CC1=Nc2ccccc2N=C(NC(=O)/C=C/C(=O)O)C1c1ccccc1 (stereo not given)	n	n	n	n
COc1ccc2c(c1)CN1C(=O)N(CC(C)C)S(=O)(=O)CC21 (stereo not given)	n	x	n	n
CC(=O)OCCCNc1cc(Sc2ccc(C)cc2)c2nonc2c1[N+](=O)[O-]	n	9.9	n	n
O=C1C=C(c2ccccc2)CC(c2cccs2)C1n1cnc([N+](=O)[O-])c1 (stereo not given)	n	48	n	n
COc1ccc(-c2nn(-c3ccccc3)cc2/C=N/NC(=O)c2ccc(Br)o2)cc1	n	n	n	n
CC(Oc1ccc2c3c(c(=O)oc2c1)CCCC3)C(=O)NCC(O)c1ccccc1 (stereo not given)	n	64	n	n
Cc1ccc2nc(NNC(=O)c3ccc(S(=O)(=O)N4CCc5ccccc5C4)cc3)sc2c1	n	99	n	n
Cn1c(=O)[nH]c(=O)c2c1nc(NC1CCCCC1)n2Cc1ccccc1	39	n	52	n
CCN(CC)c1ccc(/C=N/NC(=O)c2ccco2)c(O)c1	n	78	n	n
COc1cccc(NC(=S)N(CCCN2CCOCC2)Cc2cn(C)c3ccccc23)c1	n	350.9	n	n
C[C@@H]1COc2cc(Br)ccc2S(=O)(=O)N1Cc1cn(Cc2ccc(C(F)(F)F)cc2)nn1	n	x	n	n
O=C(Nc1nc(-c2ccccn2)cs1)c1cc(Cl)ccc1[N+](=O)[O-]	n	36	n	n
C[C@@]12C[C@@H]3C(=O)N(Cc4ccccc4)CC(=O)N3[C@@H]1N(S(=O)(=O)c1ccccc1)c1ccccc12	n	x	n	n
O=[N+]([O-])c1cnc2ccccc2c1Sc1ccccc1	n	x	n	x
CCOC(=O)CSc1nnc(-c2ccc(Cl)cc2Cl)o1	n	n	67	n
COc1ccc(C(=O)C2CCCN(C(=O)C3CCOCC3)C2)cc1OC (stereo not given)	n	423.6	n	n
COc1ccc(CN(C)CC#Cc2ccccc2)c(OC)c1	n	x	n	n
CCC(CO)Nc1cccc2c1S(=O)(=O)N(Cc1cn(Cc3cccc(F)c3)nn1)Cc1ccccc1O2 (stereo not given)	n	x	n	n
O=C(c1cc2c(s1)-c1ccccc1OC2)N1CCN(c2ccccc2)CC1	n	n	n	n
O=C(C1CCCN(S(=O)(=O)c2cccs2)C1)N1CCN(Cc2ccccc2)CC1 (stereo not given)	n	x	n	n
CCCN=C1CC(C)(C)CC(=O)/C1=C(/O)CCC	n	n	n	n
CCOC(=O)CN(C(=O)COc1nc(-c2ccccc2)cc(C)c1C#N)c1ccccc1	n	n	n	n
CCCCc1cc(=O)oc2cc(C)cc(OC(C)C(=O)NCc3ccccn3)c12 (stereo not given)	n	n	n	n
O=C1NC(Cc2ccc(O)cc2)c2nc3cc(F)c(F)cc3c(=O)n2-c2cc3ccccc3cc21 (stereo not given)	38.0	x	n	n
CCCCn1c(/C=N/Nc2nc3ccccc3[nH]2)nc2ccccc21	n	69	n	n
SMILES	GC-B act	HIF act	NPR1 activator	KLK7 zymogen act
COCCCNc1nc2c(-c3ccc(Cl)cc3)nnn2c2ccccc12	n	n	n	n
CCc1ccc(Nc2nnc(SC3CCOC3=O)s2)cc1 (stereo not given)	n	n	48	n
Cc1ccc2c(c1)cc(C(=O)NCc1ccccc1)n2C	n	23.0	n	n
FC(F)(F)c1cccc(Cn2ccc3ccc(-c4ccc5ccn(Cc6cccc(C(F)(F)F)c6)c5c4)cc32)c1	n	x	n	n
CC(=O)c1sc(C(C)(C)C)cc1NC(=O)c1ccccc1C(=O)O	n	n	47	n
COc1ccc(CN2CCC(CNC(=O)Nc3ccccc3)CC2)cc1	n	x	n	n
Cc1ccc2nc(-c3ccc(O)c(O)c3)cn2c1	n	28.6	n	n
O=C(NCCc1c[nH]c2ccccc12)[C@H](Cc1c[nH]c2ccccc12)NC1(C(=O)NC2CCCCC2)CCCCCCC1	n	x	n	x
CCOc1ccc2c3c(c(=O)oc2c1OCC)CCCC3	n	n	n	n
CCOC(=O)c1ccc(S(=O)(=O)NNC(=O)COc2ccccc2C)cc1	n	999	n	n
COc1cc(OC)c(OC)cc1/C=C1\CC(C)C/C(=C\c2cc(OC)c(OC)cc2OC)C1=O (stereo not given)	n	n	49.4	n
Cc1cc(NS(=O)(=O)c2ccc(NC(=O)CSc3nnc(SCc4ccc(Cl)cc4)s3)cc2)nc(C)n1	n	x	n	n
CN(C)C1=NC(=O)/C(=C/c2ccc(-c3ccc(S(N)(=O)=O)cc3)o2)S1	x	n	x	x
COc1ccc(/C=C(\C#N)c2nc3ccccc3[nH]2)cc1O	n	13	n	n
O=C1OCc2cc(NC(=O)C3CCCO3)ccc21 (stereo not given)	n	n	n	n

Assay outcomes (PubChem BioAssay)
